This is a sample that favours compounds with a hit; in the whole collection about 7.2% have one here.
AHR activator – activates the human aryl hydrocarbon receptor; P35869; AHR-responsive luciferase reporter cells, luminescence; activation, % at 5 µM; actives 2.5% (n = 320,000); in the data active = activation above about 47%;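 note: 0% = vehicle wells and 100% = reference agonist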
Efflux pump mplx – antifungal efflux pump inhibition, Nile Red retention; S. cerevisiae Candida pump triplex; inhibition, % at 10 µM; actives 0.44% (n = 330,000); AID 485275;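 active = plate passing quality check with inhibition over a set limit, or well fluorescence over plate mean plus 4 SD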;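 note: Nile Red retained in pooled yeast measured as flow cytometry median fluorescence; 0% = buffer negative control and 100% = Enniatin B positive control; higher means more Nile Red kept so more efflux inhibition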
A1 inh – inhibitors of the anti-apoptotic protein A1, read as caspase activation; caspase activation, % (test concentration not listed); actives 0.066% (n = 330,000); MEF A1-2A-BIM cells, Caspase-Glo 3/7 luminescence, 3 h; percent of clofoctol response, vehicle zero;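 active = over half of replicate activation scores above 10%, or exactly half above 10 with the replicate mean above 10; inconclusive = replicate mean below 10 yet half the replicates above 10; inactive = over half of replicates below 10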
SUMO Mot1 rescue – blocks SUMOylation pathway, rescuing yeast Mot1-301 growth. S. cerevisiae Mot1-301 growth rescue, ATP luminescence, 38.5C; percent above DMSO median, 100 means doubled. growth rescue, % at 18.8 µM. actives 1% (n = 320,000);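 active = every valid replicate shows activation above 250% relative to neutral control wells; inactive = the rest, any valid replicate at or below 250%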;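 note: OY570 slx delta 5 strain wells were the positive control but not used for scaling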
ALR inh – human ALR oxidase inhibition via reduced H2O2. P55789. purified ALR, DTT oxidation, H2O2 HRP-luminol luminescence. inhibition, % (no concentration beside the values). actives 3.8% (n = 290,000). AID 485317;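 active = mean replicate inhibition above about 79%, with every replicate also reaching it, limit read from the data; inconclusive = only one of the two criteria met; inactive = mean below limit and not every replicate reaching it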
VLA-4 inh – inhibition in a human VLA-4 binding assay; P13612; actives 0.2% (n = 330,000); VLA-4 expressing cells, ligand binding flow cytometry; inhibition, % (about 7 µM as worked out from the volumes in the protocol); in the data active = inhibition above about 50%
Target sequence (P13612 whole entry, looked up): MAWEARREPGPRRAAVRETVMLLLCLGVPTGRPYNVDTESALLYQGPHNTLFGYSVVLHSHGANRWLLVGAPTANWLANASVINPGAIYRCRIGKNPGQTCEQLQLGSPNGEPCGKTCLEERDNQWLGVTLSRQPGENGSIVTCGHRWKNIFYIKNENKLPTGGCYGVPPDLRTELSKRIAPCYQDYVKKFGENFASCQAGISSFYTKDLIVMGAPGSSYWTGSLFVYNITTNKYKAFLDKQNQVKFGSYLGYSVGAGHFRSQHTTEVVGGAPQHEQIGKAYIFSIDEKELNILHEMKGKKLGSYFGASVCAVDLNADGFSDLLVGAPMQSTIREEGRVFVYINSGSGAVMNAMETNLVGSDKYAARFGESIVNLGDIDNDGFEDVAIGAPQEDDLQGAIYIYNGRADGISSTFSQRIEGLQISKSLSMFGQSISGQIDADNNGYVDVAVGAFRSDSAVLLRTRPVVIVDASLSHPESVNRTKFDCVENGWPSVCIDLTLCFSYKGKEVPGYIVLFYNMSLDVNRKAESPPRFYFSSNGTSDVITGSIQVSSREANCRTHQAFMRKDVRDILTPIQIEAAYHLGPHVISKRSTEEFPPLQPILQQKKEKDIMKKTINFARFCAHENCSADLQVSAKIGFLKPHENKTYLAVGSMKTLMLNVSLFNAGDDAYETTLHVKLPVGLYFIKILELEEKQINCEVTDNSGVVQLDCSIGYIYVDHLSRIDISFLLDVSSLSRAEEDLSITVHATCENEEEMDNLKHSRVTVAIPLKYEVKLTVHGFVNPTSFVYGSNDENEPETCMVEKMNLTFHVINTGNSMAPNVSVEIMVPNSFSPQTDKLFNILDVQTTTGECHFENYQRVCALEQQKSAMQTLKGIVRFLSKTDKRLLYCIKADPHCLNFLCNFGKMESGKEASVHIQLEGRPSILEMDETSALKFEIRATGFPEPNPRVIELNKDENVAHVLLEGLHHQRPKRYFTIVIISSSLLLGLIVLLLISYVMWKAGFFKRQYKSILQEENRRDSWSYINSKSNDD
AHR act cf – confirmation of human aryl hydrocarbon receptor activators; shares compounds with AHR activator; human cells, AHR-responsive luciferase reporter, luminescence; activation, % at 9 µM; actives 87% (n = 2,300); AID 2845; in the data active = activation above about 49%;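 note: HepG2 hepatoma cells carrying a DRE-driven firefly luciferase reporter; 0% = vehicle wells and 100% = reference agonist wells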
PXR act counter – PXR activation, counter-screen for AHR activators. AID 434939. shares compounds with AHR activator. actives 88% (n = 2,300). activation, % at 11.6 µM. cell-based PXR reporter, luciferase luminescence; in the data active = activation above about 11%;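 note: human hepatoma DPX-2 cells expressing full-length human PXR; 0% = DMSO and 100% = reference agonist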
The depositor's hits bear a star; i = inactive; ? = inconclusive; / = no result shown.

SMILES | AHR activator | Efflux pump mplx | A1 inh | SUMO Mot1 rescue | ALR inh | VLA-4 inh | AHR act cf | PXR act counter
COc1cccc(/C=N/n2c(=O)[nH]c3ccccc32)c1OC | 118* | 0 | -1 | -17 | -8 | -20 | 94* | 18*
COc1ccccc1C(=O)NC1CC(C)(C)NC(C)(C)C1 | 2 | 0 | 1 | -21 | / | -1 | / | /
CCn1c2ccccc2c2cc(NC(=O)c3cccc([N+](=O)[O-])c3)ccc21 | 86* | 0 | 0 | 9 | -7 | 10 | 89* | 33*
CCCC(C)C(=O)Nc1nc(C)c(-c2csc(Nc3ccccc3OC)n2)s1 (centres undefined) | 124* | 0 | 1 | 13 | -2 | 13 | 72* | 62*
O=c1[nH]c(CN2CCc3ccccc3C2)nc2ccccc12 | 85* | 0 | 1 | -8 | -5 | -11 | 100* | 67*
O=C1NCCC/C1=N\Nc1ccc(Br)cc1 | 119* | 0 | 0 | 199 | 99* | -23 | 124* | 21*
COc1ccc2sc(-c3ccc(SC)cc3)c(C#CCO)c2c1 | 85* | 0 | -1 | 18 | -4 | 17 | 90* | 34*
COc1ccccc1NC(=O)c1ccc(-c2ccc(Br)cc2)o1 | 99* | 0 | 1 | 276 | -11 | 29 | 105* | 11*
CC(C)[C@]1(c2ccc(Cl)cc2)ON(c2ccccc2C(F)(F)F)C1=O | -2 | 0 | 0 | -7 | -11 | 23 | / | /
O=C(/C=C/c1ccc(Cl)c([N+](=O)[O-])c1)Nc1ccc(N2CCCC2)cc1 | 84* | 0 | 0 | -9 | -5 | -3 | 95* | 18*
Nc1c(C(=O)C2CC2)sc2nc(-c3ccccc3)cc(C(F)(F)F)c12 | 16 | 0 | 0 | -16 | / | i | / | /
CCc1ccc(NC2CC(=O)N(CCc3ccc(OC)c(OC)c3)C2=O)cc1 (centres undefined) | 4 | 0 | 1 | 2 | -2 | 11 | / | /
CC(C)[C@H](N)c1nnc(SCc2ccc(Cl)cc2)o1 | 5 | 0 | -1 | 26 | -1 | 5 | / | /
CCOc1ccccc1NC(=O)CN1CCc2ccccc2C1 | 15 | 0 | -1 | -23 | 14 | 0 | / | /
COc1ccc(OCc2cc(C(=O)N(C)C(C)c3ccon3)no2)c(Cl)c1 (centres undefined) | 14 | 0 | 1 | 117 | 0 | 3 | / | /
CCn1nc(NC(=O)CC(C)C)c2cc3ccc(C)cc3nc21 | 41 | 0 | 0 | -1 | / | -2 | / | /
Cc1ccc(-c2c(C(=O)N/N=C/C3CC=CCC3)nnn2-c2nonc2N)cc1 (centres undefined) | 2 | 0 | 0 | 17 | -1 | 8 | / | /
c1coc(C2Nc3ccccc3-c3nc4ccccc4n32)c1 (centres undefined) | 129* | 0 | -1 | -4 | 14 | 21 | 49* | 71*
O=C(CC1C(=O)Nc2ccccc2N1CC(=O)N1CCCC1)Nc1ccc(Br)cc1 (centres undefined) | 92* | 0 | 0 | -23 | 98* | 4 | 100* | 37*
CCCn1c(=N)n(CC(=O)c2ccc(Cl)cc2)c2ccccc21 | 86* | 0 | 0 | -1 | 0 | 11 | 80* | 31*
Cc1ccc(-c2[nH]c(-c3ccc(Cl)cc3)nc2SCC(=O)NCC2CCCO2)cc1 (centres undefined) | 108* | 0 | 0 | 20 | 32 | -25 | 84* | 86*
COC(=O)[C@H](Cc1ccc(O)cc1)NC(=O)Cn1cnc2c(NCc3ccccc3)ncnc21 | / | 0 | / | / | / | / | / | /
Cc1c(C(=O)Nc2ccc(Br)cc2)cnn1C | 120* | 0 | -1 | -4 | 3 | 5 | 136* | 23*
Cc1cc(OCC(=O)N2CCC(C(=O)O)CC2)c2c(C)c(C)c(=O)oc2c1 | 0 | 0 | 0 | -14 | / | 2 | / | /
N#CC(C#N)=C1C=CC=CN1/C(=C\c1ccco1)C(=O)c1ccc(Cl)cc1 | 178* | 0 | 2 | 185 | / | 17 | 133* | 51*
SMILES | AHR activator | Efflux pump mplx | A1 inh | SUMO Mot1 rescue | ALR inh | VLA-4 inh | AHR act cf | PXR act counter
Cn1cc(S(=O)(=O)Oc2ccccc2)c(=O)n(C)c1=O | -1 | 0 | 1 | -16 | -2 | 8 | / | /
Cc1ccc(NC(=O)c2ccc(Cl)c(NC(=O)c3cccs3)c2)cc1 | 131* | 0 | 0 | 4 | 22 | 7 | 73* | 41*
CC(=O)n1c2ccccc2c2nc3ccccc3nc21 | 40 | 0 | -1 | 9 | -11 | 6 | / | /
CCOc1ccc2nc(N3CCC(C(=O)N4CCN(C5CCCCC5)CC4)CC3)sc2c1 | 3 | 0 | 1 | 5 | -17 | 5 | / | /
Nc1n[nH]c(C2CC2)c1N=Nc1ccc(Cl)cc1 | 81* | 0 | 0 | -5 | -1 | 8 | 101* | 9
CCOc1ncccc1C(=O)Nc1nnc(C2CC2)s1 | 104* | 0 | 1 | -5 | / | -6 | 95* | 36*
Cc1ccccc1NC(=O)c1cc2ccccc2o1 | 103* | 0 | -6 | -11 | -2 | 5 | 122* | 14*
COC(=O)c1ccccc1N=Nc1c(N)[nH][nH]c1=O | 0 | 0 | 2 | 14 | 4 | 2 | / | /
CCNC(=S)N1CCN(S(=O)(=O)c2cccc(C(F)(F)F)c2)CC1 | 2 | -4 | -1 | -6 | -5 | 4 | / | /
COc1cc(C(=O)NCc2ccc(S(N)(=O)=O)cc2)ccc1OCC(=O)N1CCOCC1 | -3 | 0 | 1 | -21 | / | 43 | / | /
Cn1ncc([N+](=O)[O-])c1C(=O)Nc1ccc2c(c1)OCCO2 | 8 | 0 | -1 | 2 | -23 | 7 | / | /
COc1ccc(-c2cc(C)no2)cc1S(=O)(=O)NCC(C)c1ccccc1 (centres undefined) | 4 | 0 | 1 | -9 | -8 | 1 | / | /
CCCN(CC(=O)Nc1ccccc1C)C(=O)c1sc2ccccc2c1Cl | 5 | 0 | 0 | 0 | -2 | 12 | / | /
COc1cc2cnc(-c3ccccc3)cc2cc1OC | 114* | 0 | 0 | 152 | 2 | 17 | 122* | 14*
COc1ccccc1Cc1nc(-c2ccc(Br)o2)no1 | 119* | 0 | 0 | 3 | 4 | -11 | 113* | 43*
Cn1c(N)c(Sc2ccccc2[N+](=O)[O-])c(=O)n(C)c1=O | -1 | 0 | 1 | 2 | -3 | 20 | / | /
O=C(Nc1ccccc1C(=O)Nc1ccccc1)c1cccs1 | 92* | 0 | 0 | -15 | -4 | 10 | 89* | 30*
COc1ccc(/C=N/NC(=O)c2cccc(NC(=O)c3ccc(F)cc3)c2)c(C(=O)O)c1OC | 106* | 0 | 1 | -12 | 12 | 3 | 93* | /

Screens from PubChem.
